{"source": "PubChem BioAssay AID463173", "about": "(ICCB-Longwood Screening Facility, Harvard Medical School, 2010)", "note": "Screen size: about 52,000 compounds; about 4,300 (8.3%) were called active. What follows is part of a selection rich in actives, with near analogues and random picks from the rest. A number with no mark means an inactive call. Cut-off read from the data, not from the text of the source: active = survival mostly below about 52% (no sharp cut-off); inactive = mostly above about 56%.", "data": [{"test_system": "DeltatarO mutant", "experiment": "S. aureus survival, RN4220 and DeltatarO strains – OD600, teichoic acid synthesis inhibitors, primary screen (AID 463173)", "conditions": "S. aureus RN4220 wild type/DeltatarO growth, OD600, 18 h, active compounds read low, screened at 18.75 µg/mL (by protocol)", "values": [{"molecule": "CCOC(=O)c1noc2ncnc(N3CCN(c4ccccc4OC)CC3)c12", "survival": "77%"}, {"molecule": "Cc1cc(NC(=O)c2cccnc2)cc(-c2nc3cc(Cl)ccc3o2)c1O", "survival": "140%"}, {"molecule": "COc1ccccc1CNC(=O)Nc1ccc2c(c1)N(C)C(=O)c1ccccc1S2", "survival": "70%"}, {"molecule": "COc1ccc(Cl)cc1N(C)C(=O)Cc1noc2ccc(C)cc12", "survival": "50%"}, {"molecule": "Cc1nc2ncnn2c(C)c1CCC(=O)N1CCN(c2ccc(F)cc2)CC1", "survival": "89%"}, {"molecule": "COc1cccc(OC)c1Cn1nnc2c(=O)[nH]c(C3CCN(C(=O)c4ccccc4)CC3)nc21", "survival": "56%"}, {"molecule": "O=C(NCCC1=CCCCC1)c1ccc2c(c1)N(Cc1ccc(Cl)cc1)C(=O)c1ccccc1S2=O", "note": "(stereo unspecified)", "survival": "63%"}, {"molecule": "COC(=O)CN1C(=O)CSc2ccc(S(=O)(=O)Nc3cc(C)ccc3C)cc21", "survival": "25% (active)"}, {"molecule": "Cc1cccc(C(=O)NCc2nc3ccccc3n2Cc2ccccc2Cl)c1", "survival": "106%"}, {"molecule": "CCN1c2ccccc2-c2nc(SCC(=O)Nc3c(C)cc(C)cc3C)ncc2S1(=O)=O", "survival": "102%"}, {"molecule": "COc1ccc(-c2nc3nc(C)cc(Nc4cccc(C(F)(F)F)c4)n3n2)cc1", "survival": "63%"}, {"molecule": "CCOc1ccc(CNC(=O)c2ccc3c(c2)nc2n3CCC(C)C2)cc1OC", "note": "(stereo unspecified)", "survival": "73%"}, {"molecule": "O=C(CC1N=C2c3ccccc3N=C(SCC(=O)Nc3ccccc3F)N2C1=O)NCc1ccc2c(c1)OCO2", "note": "(stereo unspecified)", "survival": "73%"}, {"molecule": "Cn1c(O)c(N=NC(=O)c2ccccc2)c2ccccc21", "survival": "105%"}, {"molecule": "Cc1ccc(S(=O)(=O)c2nnn3c2nc(NC2CCCCC2)c2sccc23)cc1C", "survival": "35% (active)"}, {"molecule": "O=C(Cn1c(=O)sc2ccccc21)Nc1cccc(Cl)c1", "survival": "83%"}, {"molecule": "FC(F)(F)c1cc(-c2ccccc2)nc2cc(-c3ccc(Br)cc3)nn12", "survival": "42% (active)"}, {"molecule": "O=C(NC1CCCC1)C(c1ccccc1)N(CC1CCCO1)C(=O)Cn1nnc2ccccc21", "note": "(stereo unspecified)", "survival": "89%"}, {"molecule": "COc1cc(NC(=O)c2cc(-c3ccc(Cl)c(Cl)c3)on2)cc(OC)c1OC", "survival": "111%"}, {"molecule": "COc1ccc(-c2nsc(NC(=O)c3oc4cc(C)c(C)cc4c3C)n2)cc1", "survival": "67%"}, {"molecule": "Cc1nc2cccnc2n1-c1cccc(C(=O)NCCc2ccc(S(N)(=O)=O)cc2)c1", "survival": "85%"}, {"molecule": "CCOc1ccc(Nc2c(S(=O)(=O)c3ccc(C)cc3)cnc3cc(OC)c(OC)cc23)cc1", "survival": "70%"}, {"molecule": "CCOC(=O)c1cc2c(=O)n3ccccc3nc2n(CC2CCCO2)c1=NC(=O)c1ccccc1F", "note": "(stereo unspecified)", "survival": "44% (active)"}, {"molecule": "COC(=O)c1ccc(NC(=O)CN(CCc2ccccc2)S(=O)(=O)c2ccc(OC)cc2)cc1", "survival": "69%"}, {"molecule": "CCOc1ccc(Nc2ncnc3onc(-c4ccc(Cl)cc4)c23)cc1", "survival": "38% (active)"}, {"molecule": "O=C(Nc1nnc(S(=O)(=O)N2CCCCCC2)s1)c1ccc(Br)cc1", "survival": "60%"}, {"molecule": "Cc1ccc(-c2noc(CN(C3CCCCC3)S(=O)(=O)c3ccc(C)cc3)n2)cc1", "survival": "62%"}, {"molecule": "N#C/C(=C/c1cccs1)C(N)=S", "survival": "99%"}, {"molecule": "Cc1ccc2nc(N(Cc3cccnc3)C(=O)C3COc4ccccc4O3)sc2c1", "note": "(stereo unspecified)", "survival": "94%"}, {"molecule": "COc1ccc(-n2cc(-c3ccc4c(c3)OCO4)n(CC(=O)Nc3cc(Cl)ccc3C)c2=O)cc1", "survival": "73%"}, {"molecule": "C=CCc1ccccc1OCCn1c(C2CC(=O)N(Cc3ccc(F)cc3)C2)nc2ccccc21", "note": "(stereo unspecified)", "survival": "0% (active)"}, {"molecule": "COc1cc(C(=O)N2CCN(CCc3ccccn3)CC2)cc(OC)c1OC", "survival": "66%"}, {"molecule": "COCc1cc(C)nc2c1C(=O)NC(c1ccc(Br)cc1)N2Cc1ccccc1", "note": "(stereo unspecified)", "survival": "69%"}, {"molecule": "Cc1ccc([C@H]2Nc3ccc(S(=O)(=O)Nc4cccc(Cl)c4C)cc3[C@H]3C=CC[C@H]32)cc1", "survival": "50%"}, {"molecule": "Cc1cccc(-c2nn3c(=O)cc(CN4CCN(C(=O)c5ccccc5Br)CC4)nc3s2)c1", "survival": "100%"}, {"molecule": "COc1cccc(CNC(=O)c2nn(C)c3c2CSc2ccccc2-3)c1", "survival": "75%"}, {"molecule": "Cc1ccn2cc(-c3ccc(C)c(NS(=O)(=O)c4ccc(Cl)cc4)c3)nc2c1", "survival": "43% (active)"}, {"molecule": "Cn1c(=N)n(CC(=O)c2ccc(-c3ccccc3)cc2)c2ccccc21", "survival": "106%"}, {"molecule": "CCCc1cc(C(=O)Nc2c(C)nn(Cc3ccc(Cl)c(Cl)c3)c2C)no1", "survival": "56%"}, {"molecule": "CC(C)CCN(Cc1ccco1)C(=O)c1cc2c(Cl)nc3ccccc3c2s1", "survival": "68%"}, {"molecule": "Cc1ccc(Sc2c(C)nn(C(=O)COc3ccc(F)cc3)c2C)cc1", "survival": "92%"}, {"molecule": "CCOC(=O)c1cnc(NCc2ccc(OC)cc2OC)c2ccccc12", "survival": "86%"}, {"molecule": "CCOC(=O)c1c(NC(=O)/C=C/c2ccc(OC)c(OC)c2)sc(C(C)=O)c1C", "survival": "118%"}, {"molecule": "COc1cccc(Nc2sc(C(=O)c3ccc(Cl)cc3)c(N)c2C(=O)NCc2ccc(C)cc2)c1", "survival": "95%"}, {"molecule": "COc1ccc2c(c1)Cc1sc(NC(=O)c3ccc(Cl)cc3)nc1-2", "survival": "80%"}, {"molecule": "CCOC(=O)c1cc(-c2ccccc2)n(CCC(=O)Nc2ccc(OC)c(Cl)c2)c1C", "survival": "92%"}]}]}
